# Compound activity as filed in PubChem.
# PINK1 modulator: modulators of PINK1 expression; PINK1 immunofluorescence, high-content cytometry, 24 h; Potency, µM (top dose mostly 76.6 µM), inactives show at the top dose activation (PINK1 increase), most hits filed as activators; 410,000 compounds, 0.2% hits; AID 624263; active means well fitted activation curve with a large enough effect; inconclusive means small, poorly fitted or top-dose-only effect; cell line not stated here; further: potency means the concentration at half of the fitted maximal effect; % of control where 0% means no effect; nearly all actives have a fitted effect of over 65% in size
#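 PINK1 protein, normally rapidly degraded, was detected by immunofluorescence after 24 hour compound treatment of a stable cell line. Titration data (5 concentrations) came from laser-scanning cytometry, with CCCP-treated wells as controls.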
# SW480 rereplic: DNA re-replication induction in SW480 cells; Potency, µM (top dose mostly 46.1 µM), for the others: at the highest dose re-replication activation, hits mostly activators; SW480 DNA re-replication, Hoechst DNA content imaging, 48 h; 340,000 compounds, 1.8% hits; further: potency means the concentration at half of the fitted maximal effect; % of control where 0% means no effect; nearly all actives have a fitted effect of over 55% in size
#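 Compounds, transferred as 23 nL by pin tool, were incubated with cells for 48 hr; DNA content per nucleus was then quantified by Hoechst staining and fluorescence plate imaging.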
# MCF10A rereplic: inducers of DNA re-replication in MCF 10A breast cells; MCF 10A DNA re-replication, Hoechst nuclear intensity, 48 h; Potency, µM (top dose mostly 46.1 µM), inactives show at the top dose activity, positive = re-replication, actives largely listed as activators; 350,000 compounds, 2.9% hits; AID 624296; further: potency means the concentration at half of the fitted maximal effect; % of control where 0% means no effect; nearly all actives have a fitted effect of over 50% in size
# IL1B secr inh: blocks inflammasome-driven IL-1 beta release | THP-1 LPS/ATP IL-1B secretion, AlphaLISA, 16 h; stronger effect = lower value | activity change, % at 57.5 µM | 360,000 compounds, 4.7% hits | AID 743279; in the data active means activity change below about -50%; inconclusive means mostly about -30% to -49%; further: on the % scale 0 is the no-effect control and ±100 the full control effect
#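 Secreted IL-1B measured by AlphaLISA bead assay after 16 h compound exposure of THP-1 cells; compounds (final up to 57.5 uM) added 1 h before LPS (250 ng/mL) and ATP (1.25 mM) stimulation; lower signal means less secretion.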
# ATXN viability: cell viability loss in ATXN counter-screen; 400,000 compounds, 0.49% hits; Potency, µM (series often up to 56.7 µM), hits mostly cytotoxic; S2 cells (HEK-293 line with an ATXN2-luciferase reporter) viability, CellTiter-Fluor protease fluorescence, 24 h; further: potency means the concentration at half of the fitted maximal effect; nearly all actives have a fitted effect of over 40% in size
# ATXN2 expr inh: ATXN2 expression inhibition; HEK-293 ATXN2-luciferase reporter, luminescence, 24 h; Potency, µM (series often up to 57 µM), inactives show at the highest dose activity change, negative = inhibition, actives largely listed as inhibitors; 360,000 compounds, 0.72% hits; AID 1745845; further: potency means the concentration at half of the fitted maximal effect; on the % scale 0 is the no-effect control and ±100 the full control effect; nearly all actives have a fitted effect of over 55% in size
#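 qHTS (up to 57 uM final) was run with 24 h compound exposure of reporter cells at 37 °C. Each well was multiplexed: SteadyGlo luminescence measured ATXN2-luciferase expression after a fluorogenic Gly-Phe-AFC viability readout (25 uM final).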
# Numbers without * were called inactive; i = inactive; ? = inconclusive; . = no result shown; ! = not confirmed by another sample; [ ] = another dose, or the depositor's remark. The list is not random: actives were taken first. Their share in the collection is about 7.1%. Unless noted, the call rests on the fitted dose curve; in most records, active means well fitted curve in the direction sought with a large enough effect; inconclusive means small, poorly fitted or top-dose-only effect, or another doubt; inactive means no such curve, though single readings can be large; an effect the other way counts as inactive or inconclusive.
SMILES,PINK1 modulator,SW480 rereplic,MCF10A rereplic,IL1B secr inh,ATXN viability,ATXN2 expr inh
Clc1ccccc1CN1CCc2nc(N3CCN(c4ncccn4)CC3)ncc2C1,1.2%,.,.,.,?,0.0%
CCc1cc(C(=O)Nc2c(C)nn(Cc3ccc(C)cc3)c2C)no1,1.1%,.,.,.,i,-11.5%
COc1ccccc1/C=C/C(=O)OCC(=O)Nc1ccc2c(c1)OCCO2,-0.7%,0.2%,5.1%,-8.9,?,.
CCOc1ccc(N(C)S(=O)(=O)c2ccc(C)c(C(=O)N3CCN(Cc4ccc5c(c4)OCO5)CC3)c2)cc1,0.7%,21.7%,?,-88.6*,?,?
COC(=O)c1cnn2c(C(F)(F)F)cc(-c3ccc(F)cc3)nc12,-2.1%,-6.1%,?,34.8,i,-12.4%
Cc1ccc(CNCc2cc3c(C(C)(C)C)nn(-c4ccccc4)c3[nH]c2=O)cc1,.,?,?,-84.8*,?,?
C#CCOCCOCCOCCNc1nc(N2CCN(C(=O)CCCCCCCCCCNC(=O)Cn3cc(CCCCCN)nn3)CC2)nc(N2CCN(C(=O)CCCCCCCCCCNC(=O)[C@H]([C@@H](C)CC)n3cc(CCCCCN)nn3)CC2)n1,-1.9%,-5.9%,17.4%,-105.7*,22.4µM*,?
CN1CCN(S(=O)(=O)c2ccc(N(C)Cc3ccc(C(F)(F)F)cc3)c([N+](=O)[O-])c2)CC1,0.5%,?,?,-85.2*,i,?
CCCN(C(=O)c1noc2c1COc1ccc(C)cc1-2)c1ccc(Cl)c(Cl)c1,0.7%,.,.,.,i,7.3%
CCCCCC(=O)O[C@]1(C(C)=O)CC[C@H]2[C@@H]3CCC4=CC(=O)CC[C@]4(C)[C@H]3CC[C@@]21C,28.1%,?,?,-0.4,35.5µM*!,28.2µM*!
Cc1ccc(S(=O)(=O)c2nnn3c2nc(N2CCN(c4cccc(C)c4C)CC2)c2ccccc23)cc1C,2.3%,.,.,.,.,.
CC(=O)Nc1ccc(Nc2ccc(S(=O)(=O)C(F)(F)F)cc2[N+](=O)[O-])cc1,3.1%,4.6%,6.7%,-59.9*,i,-16.1%
COc1ccc(C2CC(=O)c3cc(-c4nc(-c5cccc([N+](=O)[O-])c5)cs4)c(=O)n(-c4cccc(C)c4)c3C2)cc1 (stereo unspecified),0.7%,.,.,.,i,2.8%
CCOC(=O)c1c(NC(=O)CN2CCCCC2)sc2c1CCCC2O (stereo unspecified),2.0%,0.0%,7.9%,35.2,?,?
COc1ccc(CNC(=O)CSc2nnc(C)c3c(C)n(-c4ccccc4)nc23)c(OC)c1,1.6%,.,.,.,i,-20.4%
Cc1ccccc1Nc1c(-c2c[nH]c3ccccc23)nc2cccc(C)n12,0.3%,.,.,.,i,35.0%
Cc1[nH]c2ccccc2c1C(=O)/C=C\c1ccccc1Cl,?,?,?,-100.9*,?,29.6%
CCOC(=O)N1CCC(N2Cc3cccc(C(=O)Nc4ccc(CC)cc4)c3C2=O)CC1,10.5%,12.6%,9.1%,-70.1*,i,-21.7%
Cc1cccc(C)c1OCCCn1c(CCNC(=O)C2CCCCC2)nc2ccccc21,1.8%,.,.,.,.,.
COc1ccc(CNC(=O)c2cc(-c3ccc(C)c(C)c3)n[nH]2)cc1,0.3%,.,.,.,i,17.1%
O=C1C(=Cc2cccn2-c2ccc(O)cc2)C(=O)c2ccccc21,?,-5.5%,-5.2%,-0.3,?,-7.0%
O=C(Cc1nc2ccccc2[nH]c1=O)c1ccccc1,3.2%,28.7%,20.6µM*,-71.7*,.,129.7%
CN(C(=S)NC(=O)/C=C/c1ccc(F)cc1)C1CCCCC1,1.6%,-4.5%,-33.2%,-66.3*,i,15.9%
CCCCCCCn1c2c(c(=N)c3ccccc31)CCC2,20µM*,?,?,?,?,.
CNC(=O)c1ccc2cc(OC)c(OC)cc2c1,1.3%,.,.,?,i,.
SMILES,PINK1 modulator,SW480 rereplic,MCF10A rereplic,IL1B secr inh,ATXN viability,ATXN2 expr inh
CCn1c(-c2ccccc2)c(C(=O)CCl)c2ccccc21,-0.7%,?,23.1µM*,-108.1*,3.98µM*,.
Cc1cc2cc(CN(CCN(C)C)C(=S)NCc3ccco3)c(=O)[nH]c2cc1C,-0.8%,12.3%,20.5%,-79.8*,i,-16.4%[11.3 µM]
CCn1nc(C)cc1C(=O)n1nc(C)c(Sc2ncccn2)c1C,1.5%,-3.6%[9.22 µM],1.7%,17.6,i,-16.0%
COc1ccc(N2C(=O)c3ccccc3NC2c2ccc(OC)c(CSc3ccccn3)c2)cc1 (stereo unspecified),10µM*,11.5%,?,10.4,i,6.3%
Cc1ccc(C(=O)N/N=C/c2cccc(OC(=O)/C=C/c3ccco3)c2)cn1,8.1%,-1.0%,-1.4%,-1.7,i,27.8%
Cn1c(CCN2CCN(c3ccccn3)CC2)nc2cc(NC(=O)COc3ccc(Cl)cc3)ccc21,-0.8%,7.31µM*,2.6%,-5.0,?,?
Cc1ccc(C)c(NC(=S)c2ccccn2)c1,-0.3%,?,?,-101.4*,i,25.7%
Cc1ccc(NC(=O)NNC(=O)Cn2nc(-c3ccccc3)c(-c3ccccc3)c(C#N)c2=O)cc1,3.3%,2.91µM*,1.46µM*,73.5,i,-4.9%
Cn1c(N)c(C(C[N+](=O)[O-])c2c(F)cccc2Cl)c(=O)n(C)c1=O (stereo unspecified),-1.3%,16.4µM*,?,-7.0,i,-3.6%
C[C@@H]1C(=O)O[C@H](C)[C@H]1C[C@@H](O)[C@](C)(O)C1CC[C@@]2(O)C3=CC(=O)[C@@H]4C[C@@H](O)[C@@H](O)C[C@]4(C)C3CC[C@]12C (stereo partly specified),-0.7%,6.1%[9.22 µM],-0.2%,16.6,i,2.6%
CCOc1ccc2c(c1)C(C)=CC(C)(C)N2S(=O)(=O)c1ccc(F)cc1,2.3%,?,?,143.0,i,-8.0%
COc1cccc(NC(=O)Cn2c(=O)n(-c3cccc(OC)c3)c(=O)c3sc4ccccc4c32)c1,1.2%,.,.,.,?,-7.2%
O=C1c2[nH]nc(-c3ccccc3O)c2C(c2cccc(Br)c2)N1Cc1ccncc1 (stereo unspecified),3.9%,.,.,.,11.2µM*,?
CCS(=O)(=O)Nc1ccc(-c2nc3cccnc3s2)cc1,-0.3%,-6.7%,27.5%,?,i,-4.9%
CSC1=NSC2=NC(=O)/C(=C\c3coc4ccccc4c3=O)C(=N)N12,0.9%,-21.0%,?,4.5,i,-4.6%
c1ccc2sc(SSc3nc4ccccc4s3)nc2c1,.,-0.7%,-1.9%,.,i,12.8%[25.6 µM]
O=C(CN1C(=O)/C(=C\c2cccc(Br)c2)Oc2ccccc21)NCCCN1CCOCC1,-2.4%,14.6µM*,2.91µM*,-51.8*,.,?
